Results: the supplement of paper PMC9925115

Each compound was assayed on FLX1 + dox-induced PRKAR1A G325D (assay: difference in log2 fold change of viability vs plate median (dox-induced PRKAR1A G325D minus uninduced); higher = compound less effective when PKA is inhibited). Conditions: concentration: not stated (2 or 5 uM); 5 days.
Procedure: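 For each plate a log2 fold change vs the plate median was derived, and the values without dox were subtracted from those with dox, averaged over three biological replicates.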
For `CCN1CCN(C(=O)Cc2ccc(Nc3ncc(F)c(Nc4ccc(C(=O)Nc5ccccc5Cl)cc4)n3)cc2)CC1` [Aurora A Inhibitor I], the “difference in log2 fold change of viability” value (“difference in log2 fold change” for short) was -0.138. In the case of `CC(C)(C)c1cc(C=C(C#N)C#N)cc(Br)c1O`, the “difference in log2 fold change” value is reported as 0.78. For `CC(C)(C)c1cc(C=C(C#N)C#N)cc(C(C)(C)C)c1O` [Tyrphostin 9], the “difference in log2 fold change” value was 0.375. For `Cn1cc(C2=C(c3cn(C4CCN(Cc5ccccn5)CC4)c4ccccc34)C(=O)NC2=O)c2ccccc21`, the “difference in log2 fold change” value was -0.214. `Cc1ccccc1-n1c(Cn2ncc3c(N)ncnc32)nc2cccc(C)c2c1=O` was tested, and the “difference in log2 fold change” value was -0.0566. With `O=c1[nH]c2ccc(Cl)cc2c(N[C@@H]2CN3CCC2CC3)c1-c1nc2ccccc2[nH]1` the “difference in log2 fold change” value was -0.0624.
